Measured values: PubChem BioAssay
Values joined by “and” are separate entries in the source; they are usually repeats but may differ in a detail not shown here. Equal values may be shown once. Inconclusive results are not listed. Some compounds were tested as several samples or in several runs, with calls that do not always agree. Active and inactive are the calls of the source. Unless noted, no stated cut-off is given here; in the data, active means inhibition above about 80%; inactive means the rest.

Experiments:
[1] = circadian clock period modulators, cell-based, LOPAC library, luminescence reporter (AID 2774; call rule not given here;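 further: values are relative to mean of DMSO wells on each plate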); settings: circadian reporter cells, at 7 µM, actives lie on both sides
[2] = hESC survival regulators, cell-based (AID 493140; call rule not given here;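 further: cells exposed to compounds for four days before counting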); settings: human embryonic stem cell survival screen; stronger effect = higher value
[3] = tested on: Hepatitis C virus NS3 helicase; assay: HCV NS3 helicase inhibitors, primary screen, biochemical, fluorescence polarization, LOPAC1280 library (AID 687035; in the data active means inhibition above about 37%); settings: Purified HCV NS3 helicase, Cy5-dT15 ssDNA binding fluorescence polarization; stronger effect = higher value; concentration not given here
[4] = Cy5 fluorescence quenching or enhancement artefacts, artefact control for HCV NS3 helicase inhibitor project, biochemical, LOPAC1280 (AID 687037; call rule not given here); settings: Cy5-DNA-NS3h complex fluorescence interference counterscreen
[5] = tested on: Aerobactin synthetase IucA (Klebsiella pneumoniae); assay: IucA aerobactin synthetase inhibitors, biochemical, Tocris library, absorbance (AID 1345561; call rule not given here;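 further: 100% = enzyme without compound and 0% = no enzyme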); settings: purified IucA enzyme assay, absorbance (OD) read-out; stronger effect = lower value;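 tested at 8 µM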
[6] = phospholipid biosynthesis inhibitors in animal cells, primary screen, cell-based, LOPAC library, screen 4 (AID 1347384; call rule not given here); settings: phospholipid biosynthesis inhibition screen, at 10 µM
[7] = growth inhibition of DIPG glioma cells, dose response, cell-based, SU-DIPG-XVII, MIPE5.0, CellTiter-Glo, qHTS (AID 1347060; cut-off not given, nearly all actives have AC50 up to about 26 µM;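 further: cells exposed to compound for 48 hours before viability readout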); settings: SU-DIPG-XVII viability, CellTiter-Glo ATP luminescence
[8] = viability loss in pontine glioma line – cell-based, SU-DIPG-XXV, MIPE5.0, CellTiter-Glo, qHTS, dose response (AID 1347065; cut-off not given, nearly all actives have AC50 up to about 26 µM;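 further: cells exposed to compound for 48 hours before ATP readout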); settings: CellTiter-Glo ATP luminescence
[9] = LFS_MB_P medulloblastoma growth inhibition, cell-based, chromothripsis tumors, cisplatin or BGB combos (AID 1671449); settings: LFS_MB_P medulloblastoma cells;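 further: cells exposed for 96 hours; 0% = vehicle DMSO and 100% = killing by high DMSO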
[10] = HDN33 neuroblastoma growth inhibition, cell-based, chromothripsis tumors, cisplatin or BGB combos (AID 1671450); settings: HDN33 neuroblastoma cells, stronger effect = higher value;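 further: cells exposed to compound for four days; 0% = vehicle DMSO and 100% = cell killing by high DMSO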
[11] = LFS_MB_1R medulloblastoma cell growth inhibition, synergistic combos for chromothripsis tumors, cisplatin or BGB combos (AID 1671452); settings: LFS_MB_1R medulloblastoma cells, stronger effect = higher value;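 further: cells exposed for 96 hours before readout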
[12] = HTB85 osteosarcoma cell growth inhibition, synergistic combos for chromothripsis tumors, BGB or cisplatin IC20 combos (AID 1671453); settings: HTB85 osteosarcoma cells, drug combinations, stronger effect = higher value;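 further: cells exposed for 96 hours before readout; 0% = vehicle DMSO and 100% = high DMSO killing control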
[13] = MDA-MB-436 breast carcinoma cell growth inhibition, synergistic combos for chromothripsis tumors, BGB or cisplatin combos (AID 1671458; call rule not given here;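 further: cells exposed for 96 hours; 0% = vehicle DMSO and 100% = killing by high DMSO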); settings: MDA-MB-436 breast carcinoma growth inhibition, drug combinations, stronger effect = higher value
[14] = growth inhibition of BT084 medulloblastoma cells, cell-based, ICGC_MB145, cisplatin and BGB IC40 combos (AID 1671461); settings: drug combinations, stronger effect = higher value;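 further: cells exposed to drugs for 96 hours; 0% = vehicle DMSO and 100% = high DMSO full killing control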
[15] = growth inhibition of RCMB18 medulloblastoma cells, cell-based, cisplatin and BGB IC40 combos (AID 1671462); settings: stronger effect = higher value;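 further: cells exposed to compound for four days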
[16] = growth inhibition of CRL1545 osteosarcoma cells, cell-based, cisplatin and BGB IC20 combos (AID 1671464); settings: stronger effect = higher value;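 further: cells exposed to compound for 96 hours before readout; 0% = vehicle DMSO and 100% = high DMSO killing control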
[17] = growth inhibition of DIPG glioma cells, dose response, cell-based, SU-DIPG-XIII, MIPE5.0, CellTiter-Glo, qHTS (AID 1347064; cut-off not given, nearly all actives have AC50 up to about 23 µM;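 on AC50: cells exposed to compound for 48 hours before the viability read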); settings: SU-DIPG-XIII viability, CellTiter-Glo ATP luminescence
[18] = SU-DIPG-VI glioma cell viability, MIPE4.0 library, CellTiter-Glo luminescence, qHTS (AID 1347066; cut-off not given, nearly all actives have AC50 up to about 30 µM;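 further: cells exposed to compound for 48 hours before readout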); settings: CellTiter-Glo ATP luminescence
[19] = SU-DIPG-XXV glioma cell viability, MIPE5.0 library, qHTS (AID 1347068; cut-off not given, nearly all actives have IC50 up to about 30 µM)
[20] = measured here: combination with BGB IC40, at 0.05 µM
[21] = measured here: with BGB IC20 combination, at 0.5 µM
[22] = measured here: with cisplatin IC20 combination, at 0.5 µM
[23] = measured here: combination with cisplatin, at 0.5 µM

SMILES: CC(C)C[C@H]1C(=O)N2CCC[C@H]2[C@]2(O)O[C@](NC(=O)[C@@H]3C=C4c5cccc6[nH]c(Br)c(c56)C[C@H]4N(C)C3)(C(C)C)C(=O)N12
- period change [1]: 0.365 h (inactive)
- survival [2]: 29.8 (inactive)
- inhibition [3]: 2% (inactive)
- fluorescence ratio (interference) [4]: 0.9 (inactive)
- remaining activity [5]: 93.8% (inactive)
- outcome [6]: inactive

SMILES: COc1cc([C@@H]2c3cc4c(cc3[C@@H](O[C@@H]3O[C@@H]5CO[C@@H](c6cccs6)O[C@H]5[C@H](O)[C@H]3O)[C@H]3COC(=O)[C@H]23)OCO4)cc(OC)c1O
- AC50 [7]: 0.332 µM (active)
- AC50 [8]: 5.9 µM (active)
- inhibition ([9]; at 0.5 µM, stronger effect = higher value): -18.8% (inactive) and -25.9% (inactive)
- inhibition ([9]; measured here: combination with BGB IC20, at 0.005 µM): -25.8% and -10.9%
- inhibition ([9]; measured here: combination with BGB IC40, at 0.005 µM): -33.2% and -18.4%
- inhibition [9, 20]: -33.7% and -25%
- inhibition ([9]; measured here: combination with cisplatin, at 0.5 µM, stronger effect = higher value): -32.6% and -15.4%
- inhibition ([9]; measured here: combination with cisplatin, at 5 µM, stronger effect = higher value): 28.9% and -5.22%
- inhibition ([10]; BGB combo, at 5 µM): 78% and 92.3%
- inhibition ([10]; at 0.5 µM): 53.6% (inactive) and 64.1% (inactive)
- inhibition ([10]; cisplatin combo, at 5 µM): 82.1% and 93.8%
- inhibition [10, 21]: 46.9% and 59.7%
- inhibition [10, 22]: 51% and 63.1%
- inhibition ([10]; single agent, at 5 µM): 88% and 95.5%
- inhibition ([11]; at 0.5 µM): -4.7% (inactive) and -8.97% (inactive)
- inhibition [11, 20]: 1.41% and -17.3%
- inhibition [11, 23]: 10.9% and 4.47%
- inhibition ([11]; measured here: combination with cisplatin, at 5 µM): 22.9% and 27.7%
- inhibition ([12]; at 0.5 µM): 63.9% (inactive) and 81.2% (active)
- inhibition ([12]; measured here: with BGB IC20, at 0.5 µM): 57.1% and 81.5%
- inhibition ([12]; measured here: with BGB IC20, at 5 µM): 98.1% and 98.9%
- inhibition ([12]; measured here: with cisplatin IC20, at 0.5 µM): 63.4% and 77.7%
- inhibition ([12]; measured here: with cisplatin IC20, at 5 µM): 99.6% and 99.8%
- inhibition ([12]; single agent, at 5 µM): 99.4% and 99.7%
- inhibition ([13]; at 0.5 µM): 49.3% (inactive) and 53.1% (inactive)
- inhibition ([13]; measured here: BGB combination, at 0.5 µM): 36% and 34.4%
- inhibition ([13]; measured here: BGB combination, at 5 µM): 73.1% and 71.2%
- inhibition ([13]; measured here: cisplatin combination, at 0.5 µM): 49.6% and 58.2%
- inhibition ([13]; measured here: cisplatin combination, at 5 µM): 83.3% and 88.6%
- inhibition ([14]; at 0.5 µM): -19.6% (inactive) and -7.59% (inactive)
- inhibition ([14]; cisplatin combination, at 0.5 µM): 12.3% and 2.14%
- inhibition ([14]; cisplatin combination, at 5 µM): 27.6% and 23.9%
- inhibition ([14]; measured here: BGB IC40 combination 0.05 uM, at 0.05 µM): -12.5% and 39.7%
- inhibition ([14]; single agent, at 5 µM): 19.5% and 27.4%
- inhibition ([15]; at 0.5 µM): -23.3% (inactive) and -2.62% (inactive)
- inhibition ([15]; cisplatin combo, at 5 µM): 23% and 40.9%
- inhibition ([15]; measured here: BGB IC40 combination, at 0.05 µM): -29.1% and -17.5%
- inhibition [15, 23]: -8.55% and 20.3%
- inhibition ([15]; single agent, at 5 µM): 28.8% and 46%
- inhibition ([16]; at 0.5 µM): 44.9% (inactive) and 71.7% (inactive)
- inhibition [16, 21]: 41.5% and 64%
- inhibition [16, 22]: 45.4% and 75.2%
- inhibition ([16]; single agent, at 0.05 µM): 4.76% and 55.4%
- inhibition ([16]; single agent, at 5 µM): 98% and 98.8%

SMILES: CC[C@@]1(O)C[C@H](O[C@H]2C[C@H](N(C)C)[C@H](O[C@H]3C[C@H](O)[C@H](O[C@H]4CCC(=O)[C@H](C)O4)[C@H](C)O3)[C@H](C)O2)c2c(cc3c(c2O)C(=O)c2c(O)cccc2C3=O)[C@H]1C(=O)OC
- AC50 [7]: 14.8 µM (active)
- AC50 [17]: 16.6 µM (active)
- AC50 [8]: 14.8 µM (active)

SMILES: Nc1ccn([C@@H]2O[C@H](CO)[C@@H](O)[C@H]2O)c(=O)n1
- outcome [17]: inactive
- outcome [8]: inactive
- outcome [18]: inactive
- outcome [19]: inactive

SMILES: C=C(C)[C@@H]1CC[C@]2(C(=O)O)CC[C@]3(C)[C@H](CC[C@@H]4[C@@]5(C)CC[C@H](O)C(C)(C)[C@@H]5CC[C@]43C)[C@@H]12
- survival [2]: 9.75 (inactive)
- AC50 [7]: 20.9 µM (active)
- AC50 [8]: 14.8 µM (active)
- outcome [18]: inactive
- outcome [19]: inactive
